An excerpt weighted towards active compounds, which were near 4.8% of everything screened.
ALR H2O2 inh = human ALR oxidase inhibition via reduced H2O2. hit rate 3.8% among 290,000. P55789. inhibition, % (no concentration beside the values). purified ALR, DTT oxidation, H2O2 HRP-luminol luminescence;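 active means mean replicate inhibition above about 79%, with every replicate also reaching it, limit read from the data; inconclusive means only one of the two criteria met; inactive means mean below limit and not every replicate reaching it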
Target sequence (P55789 whole entry, looked up): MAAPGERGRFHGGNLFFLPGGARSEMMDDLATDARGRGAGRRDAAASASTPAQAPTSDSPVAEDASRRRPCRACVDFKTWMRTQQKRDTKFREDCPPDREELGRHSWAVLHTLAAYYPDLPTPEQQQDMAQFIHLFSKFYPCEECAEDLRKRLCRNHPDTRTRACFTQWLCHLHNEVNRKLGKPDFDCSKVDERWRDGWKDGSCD
AI-2 QS mod = Vibrio harveyi AI-2 quorum sensing modulation; Vibrio harveyi JMH597 AI-2 luminescence/OD600 ratio, 9 h; active compounds read low; strain lacks LuxN and CqsS sensors; 0 = neutral-control median; activity change, % at 7.5 µM; hit rate 0.4% among 300,000; AID 2094; in the data active means activity change below about -75%, passing the limit was not always enough; inconclusive means no clear call, values can overlap the other calls;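 further: luminescence divided by OD600 gain over 9 h not by final OD600 alone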
SUMO Mot1 rescue = inhibitors of SUMOylation pathway: yeast Mot1-301 growth rescue. S. cerevisiae Mot1-301 growth rescue, ATP luminescence, 38.5C; percent above DMSO median, 100 means doubled. growth rescue, % at 18.8 µM. hit rate 1% among 320,000;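 active means every valid replicate shows activation above 250% relative to neutral control wells; inactive means the rest, any valid replicate at or below 250%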;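 further: OY570 slx delta 5 strain wells were the positive control but not used for scaling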
HIF act = HIF pathway transcriptional activation | AID 1910 | activation, % at 7.5 µM (by protocol) | hit rate 0.32% among 300,000 | U2OS HRE-luciferase reporter, luminescence; normalized: DMSO 0%, desferrioxamine 100%;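 active means mean activation of at least 10% of the iron chelator positive control signal, with at least half of replicates also reaching 10%; inconclusive means mean and replicate majority disagree about reaching 10%; inactive means mean and most replicates under 10%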
An asterisk follows results filed as active; u = inconclusive; x = not tested or not shown.

SMILES	ALR H2O2 inh	AI-2 QS mod	SUMO Mot1 rescue	HIF act
CCOc1cc(/C=N/Nc2nc(Nc3ccccc3)nc(N3CCCCC3)n2)ccc1OCC(=O)O	97*	3	-17	0
COc1ccc(N2CCN(CC(=O)Nc3ccc(C)c(C)c3)CC2)cc1	98*	6	124	0
C(=N\Nc1nc2ccccc2[nH]1)/c1ccncc1	98*	38	-14	3
O=C(CSc1nc(O)c(Cc2ccccc2)c(=O)[nH]1)Nc1ccccc1	99*	24	17	0
Cc1cc(Br)ccc1NC(=O)CNC(=O)CNc1cccc([N+](=O)[O-])c1	-3	x	-13	x
COCCNc1oc(Cc2cccc3ccccc23)nc1C#N	-15	18	1	-1
COc1ccccc1-n1nnnc1SC(C)C(=O)NC1CCCC1 (stereo unspecified)	0	-12	-14	-1
CCc1ccc2oc(C(=O)NCC(c3ccc(OC)cc3)N3CCCCC3)c(C)c2c1 (stereo unspecified)	-12	0	-15	-1
Cc1ccc(-c2n[nH]c(=S)n2/N=C/c2ccc(C(=O)O)cc2)cc1	90*	18	11	0
O=C(N/N=C/c1ccc([N+](=O)[O-])o1)c1ccc2c(c1)OCO2	-43	-101*	-18	-3
Cc1ccccc1C(=O)Nc1cccc(C(=O)N/N=C/c2ccc3c(c2)OCO3)c1	-1	24	2	1
CCc1nc(SCC(=O)Nc2ccc([N+](=O)[O-])cc2)n[nH]1	-2	5	-22	0
Cc1cc(NS(=O)(=O)c2ccc(NC(=O)CSc3nc4ncc(Cl)cc4[nH]3)cc2)nc(C)n1	100*	28	-16	0
Cc1cc(-c2n[nH]c(=S)n2Cc2ccco2)n(C)n1	-5	-2	-11	-1
CNC(=O)CSc1nnc(-c2ccccc2)n1C	-1	14	5	1
Cc1ccnc(NC(=O)c2ccc(S(=O)(=O)N3CCC(C)CC3)cc2)c1	-2	12	0	2
O=C(NC1CC1)c1ccc2c(c1)S(=O)(=O)c1cc(Cl)ccc1C2=O	-1	x	10	x

Screening data from PubChem BioAssay.
